# In all, about 48,000 compounds went through this assay and about 13,000 (27%) showed an effect of 50% or more. The list shows a part of the results.
# System: Wolbachia pipientis
# Assay: Anti-Wolbachia Cell-Based Screen
# Assay type: functional
# Parameters: scale not given: in the data most compounds retested in dose-response had high values
# Details: 5 µM
row,Structure (SMILES),Percent Effect [%]
1,Cc1c(C(=O)NC(C)CC(=O)c2cccs2)cnn1C (configuration not stated),85.26
2,COc1cccc2ccc(CN3CCN(c4ccncc4)CC3)nc12,12.14
3,CCCS(=O)(=O)N1CCC2(CC1)COCCN(C(C)=O)C2,-12.8
4,CCc1nnc2n1CCN(Cc1csc(-c3ccsc3)n1)C2,-5.09
5,Cc1ccc(CNC(=O)NC2CCCN(c3ncccn3)C2)n1C (configuration not stated),7.079
6,CC(=O)N1CCC2(CC1)CNc1c(F)cccc12.Cl,98.89
7,CCCSc1ccccc1NC(=O)N1CCN(C(=O)c2ccc[nH]2)CC1,-3.563
8,CCS(=O)(=O)N1CCCC(Cc2cnccn2)C1 (configuration not stated),118.2
9,O=C(c1cnccn1)N1CCC2(CCN(Cc3ccsc3)C2)CC1,113.3
10,O=C(NCc1ccccc1CN1CCCC1)Nc1cccnc1,1.889
11,Cc1nc(C2CCCN(C(=O)c3ccc(Cn4cccn4)o3)C2)no1 (configuration not stated),-2.072
12,COc1cccc(OCCc2cncc(C(N)=O)c2)c1,-19.41
13,Cc1nccn1CCN(C)C(=O)c1cn(CC2CCCCC2)nn1,121.2
14,Cc1nc(N(C)Cc2cccc(O)c2)nc2cc(S(C)(=O)=O)ccc12,-16.37
15,O=C(c1cccnc1SC/C=C/c1ccccc1)N1CC[C@H](O)C1,8.97
16,COc1ccccc1N1CCN(Cc2nc(C)c(C)o2)CC1,-4.949
17,CC(C)(C)C(=O)NCCC1CN(Cc2ccccc2F)CCO1 (configuration not stated),-7.627
18,Nc1nccc(N2CCC(Cc3ccccc3Cl)(C(=O)O)CC2)n1,-23.92
19,CC(C)c1cc(C(=O)N2CCOC3(CCNCC3)C2)no1.O=C(O)C(F)(F)F,-1.615
20,CC(=O)N(C)C1CCN(C(=O)c2cccc3c2ccn3C)CC1,129.7
21,CC(C)(C)n1ncc(NCCc2ccccc2C(F)(F)F)c(Cl)c1=O,139.1
22,CC(=O)c1c(C)cc(C)c(CS(=O)(=O)c2nccn2C)c1C,-11.41
23,CC(C)(CO)CNC(=O)c1ccnn1-c1ccc2ccccn12,-11.35

row,Structure (SMILES),Percent Effect [%]
1,COc1cc(C(=O)N(Cc2cnn(C)c2)C(C)C)ccc1C,113.7
2,O=C1NCCN(C(=O)c2cn3ccsc3n2)C1c1cccc(F)c1 (configuration not stated),-4.51
3,Cc1cc(NC(=O)Cc2ccc3c(c2)OCO3)n(C)n1,120.5
4,CCO[C@@H]1CN(S(=O)(=O)c2cn(C)cn2)[C@@H]2CCCO[C@@H]21.O=C(O)C(F)(F)F,-6.587
5,O=C(C1SCCc2sccc21)N1CC(O)C1 (configuration not stated),-8.874
6,COc1cc(C(=O)N(C2CC2)C2CC(=O)NC2=O)ccc1C (configuration not stated),-10.25
7,COCC1CN(Cc2cc(C)on2)Cc2cn(CC3CCCC3)nc21.O=C(O)C(F)(F)F.O=C(O)C(F)(F)F (configuration not stated),1.452
8,CCN(CC)C(=O)[C@@H]1C[C@@H](n2cc(-c3ccccn3)nn2)CN1,-7.154
9,CN(C)C(CNS(=O)(=O)c1ccc(F)cc1F)c1cccn1C (configuration not stated),-13.11
10,CCn1cnnc1C1CCN(C(=O)c2ccoc2C)CC1,104.9
11,CC(C)S(=O)(=O)C(C)C(=O)NCc1ccccc1COc1ccccc1 (configuration not stated),92.84
12,COCCN1CC(=O)c2sc(NC(C)C)nc2C1,130.5
13,CC(C)(C)OC(=O)NC(C)(C)c1noc(CSc2ccccn2)n1,18.32
14,Cc1nc(CSCCC(=O)NCc2ccc(-n3cncn3)nc2)cs1,103.5
15,CN1CCN(Cc2n[nH]c(=O)n2CC2CCCCC2)CC1,12.01
16,COCC1CN(S(=O)(=O)Cc2ccccc2)Cc2c1cnn2C.O=C(O)C(F)(F)F (configuration not stated),-18.15
17,CCC(CC(=O)Nc1ccc2c(c1)CC(=O)N2)c1ccccc1 (configuration not stated),3.416
18,CC(C)c1nc2c(n1C)CCN(CC(=O)NCc1ccccn1)C2,-5.66
19,CC(C)N(C)C(=O)C1=NOC2(CCN(C(=O)c3ccnnc3)C2)C1 (configuration not stated),97.08
20,c1cnc(N2CCc3onc(CN4CCOCC4)c3C2)cn1,102
21,CC(C)Cc1cc(NC(=O)c2ccc(=O)[nH]n2)n(C)n1,9.079
22,O=C(CCc1cc2n(n1)CCCN(Cc1ccccc1F)C2)NC1CC1,0.7471
23,CC(C)(C)CCN1CCCC(Cn2cc(CCO)nn2)C1 (configuration not stated),-5.43

row,Structure (SMILES),Percent Effect [%]
1,CCn1cnnc1CNC(=O)N1CCN(Cc2ccccc2)CC1,4.693
2,Cc1ccc(C(=O)N(CC(=O)O)CC(C)C)cc1F,102.6
3,COc1cccc2c1OCCCN(Cc1c[nH]nc1C(=O)O)C2,0.6416
4,Cn1ccnc1CN1CCC2(CCCN2c2ncccn2)CC1.O=C(O)C(F)(F)F,-8.541
5,CC(C)c1nc(-c2ccc(=O)[nH]n2)n(-c2ccc3c(c2)OCO3)n1,-26.15
6,Cc1ncsc1CCCn1ccnc1-c1cc2n(n1)CCCNC2,-0.1089
7,Cc1nc(CN2C[C@@H](NC(=O)C3CCC3)[C@H]3COC[C@H]32)cs1.O=C(O)C(F)(F)F,-15.38
8,CC(Oc1ccccc1C(F)(F)F)C(=O)NCCCC(N)=O (configuration not stated),-9.185
9,Cc1ccccc1OCCCC(=O)NCc1ccnc(O)c1,0.1065
10,Cn1cc(CCC(=O)N2CCCN(c3ncccc3C#N)CC2)cn1,89.9
11,O=C(NCCCn1cccn1)C1(c2ccc(F)cc2)CC1,-8.161
12,Cc1cn(CC(=O)N(C)Cc2cccc3ncccc23)c(=O)[nH]c1=O,-19.07
13,CN(C)S(=O)(=O)NCC1(c2ccccc2Br)CC1,-6.253
14,COCc1nnc(C(=O)N(C)Cc2ccc(OC)cc2)o1,-21.92
15,NC(=O)C1CCN(CCc2ccc(NCc3ccoc3)cc2)CC1,-9.363
16,O=S(=O)(Nc1cnc(N2CCOCC2)nc1)c1ccc(Cl)cc1,-1.506
17,CC(C)Cn1ccnc1CNC(=O)NC(C)c1nccs1 (configuration not stated),-12.96
18,CC(=O)NCC(=O)N1Cc2nccn2CC(CN(C)C(C)C)C1.O=C(O)C(F)(F)F (configuration not stated),-7.594
19,O=C(NCCc1ccccc1F)NCC(O)c1cccc(F)c1 (configuration not stated),91.24
20,CCc1ccc(O)c(C(=O)N2CCCN(CC(=O)N(CC)CC)CC2)c1,-4.449
21,CCOc1cc(=O)n2c(c1C(=O)OCc1cccc(C)c1)CCCC2,85.47
22,CCCn1nc(C)c(CNC(=O)c2snnc2C)c1C,-13.49
23,O=C(NCC(F)(F)F)NC1CCCc2c1cnn2CCO (configuration not stated),2.681

row,Structure (SMILES),Percent Effect [%]
1,Cc1ccc(CN2CCN(CC(=O)N(C)C)[C@@H]3CS(=O)(=O)C[C@@H]32)cc1C,8.037
2,CCc1cc(N[C@@H]2C[C@H]3CC[C@@H]2C3)n2nccc2n1,3.761
3,Cl.c1cc(CNc2cnc(C3CCCN3)cn2)ccn1 (configuration not stated),93.64
4,CCn1cnnc1CNC(=O)N1CCN(Cc2ccsc2)CC1,120.4
5,Cc1ccc(CN2CC[C@H]3C[C@@H](c4nc(C5CC5)cs4)O[C@@H]3C2)o1,-2.385
6,Cc1sc(Br)cc1S(=O)(=O)NCCCN.Cl,-10.31
7,COC[C@H]1CC[C@H]2[C@H](CCN2S(=O)(=O)Cc2ccccc2)O1,-8.908
8,Nc1cc2c(nn1)CCN(C(=O)c1csc(-c3ccccc3)n1)C2,1.599
9,NC(=O)CC1CCN(C(=O)NCc2ccccc2-n2cccn2)CC1,4.172
10,CC(C)SCc1cccc(NC(=O)NC(C)c2nc[nH]n2)c1 (configuration not stated),-14.93
11,Cc1ccc2c(C)c(C(=O)NCCc3csc(N)n3)oc2c1,32.42
12,COc1ccc(C)cc1-n1cnnc1C1CCOCC1,1.298
13,COCCO[C@H]1CCN(Cc2ccoc2)[C@H]1Cc1cccnc1,85.57
14,c1csc(-c2nc(CN3CCN(c4cnccn4)CC3)co2)c1,-1.577
15,O=C(NCc1cnc2n1CCN(Cc1ccoc1)C2)c1ccno1.O=C(O)C(F)(F)F,0.5733
16,Cc1nc(CN2C[C@@H]3CN(c4ncc(F)cn4)C[C@@H]3C2=O)cs1.O=C(O)C(F)(F)F,-12.56
17,Cc1cnc(C)c(N2CCN(CC3CCCO3)CC2)n1 (configuration not stated),94.75
18,Fc1cnc(N2CCCn3c(CN4CCOCC4)nnc3C2)nc1.O=C(O)C(F)(F)F.O=C(O)C(F)(F)F,-2.409
19,CN(C)C(=O)N1C[C@@H]2CCCO[C@@H]2[C@H](N(C)Cc2ccco2)C1.O=C(O)C(F)(F)F,-2.152
20,Cn1cc(CN2CCC3(CC2)CC(c2ccncc2)C(=O)N3)cn1.O=C(O)C(F)(F)F.O=C(O)C(F)(F)F (configuration not stated),4.796
21,O=C(CN1CCCCCC1)N1CCc2nnc(C3CCCNC3)n2CC1 (configuration not stated),109
22,CS(=O)(=O)N1CC[C@]2(O)CCN(CCCC(=O)c3ccccc3)C[C@@H]2C1,92.75
23,Cc1cc(N2CCC(C(=O)NC3CC3)CC2)nc(-c2ccncc2)n1,96.2

row,Structure (SMILES),Percent Effect [%]
1,O=C1CNCC(C(=O)N2CC(Oc3ccccc3Cl)C2)N1 (configuration not stated),-5.2
2,CCN1Cc2nc(OC)c(CNC(=O)CCC3CCCC3)cc2C1=O,102.4
3,Cc1noc(C2CCN(C(C)c3nc(C(C)(C)C)no3)CC2)n1 (configuration not stated),4.561
4,CC(O)CN1CCN(C(=O)c2ccc3c(c2)COC3)CC1 (configuration not stated),-5.873
5,N#CCCN(CC1CCOC1)S(=O)(=O)c1cccc(Cl)c1 (configuration not stated),-9.345
6,CN1Cc2ccccc2N(CC(O)C(F)(F)F)CCC1=O (configuration not stated),95.04
7,Cc1nc(C2CCCN(C(=O)c3ccncc3)C2)c2sccn12 (configuration not stated),112
8,CCc1cnc2c(c1Nc1ccc(OC)cc1)c(=O)n(C)c(=O)n2C,-2.304
9,Cc1nc(CN2C(=O)CCC23CCN(Cc2ccco2)CC3)cs1,111.9
10,NCC1Cn2nnc(-c3cccc(F)c3)c2CO1 (configuration not stated),-2.933
11,Cc1cccc(C(C(=O)N2CC(c3ccccn3)C2)N(C)C)c1 (configuration not stated),-0.3127
12,CC1(C)CC(C(=O)N2CCC3(CCC(=O)N(C4CC4)C3)CC2)CCO1 (configuration not stated),-18.18
13,CCc1cnc(CN(C(C)=O)C2CCN(CCS(C)(=O)=O)C2)o1 (configuration not stated),-15.83
14,COCCN1CC(c2nc(CC3CCN(C)CC3)no2)CCC1=O (configuration not stated),-7.698
15,COc1coc(C(=O)Nc2nc(-c3ccncc3)cs2)cc1=O,126.8
16,O=C(C(C1CC1)C1CC1)N1CCC(n2ccnn2)CC1,-3.228
17,COc1ccccc1C1(CNc2cc(C(=O)N(C)C)ccn2)CC1,-1.454
18,Cc1ccc(CN(C)C(=O)CN2CCCC2Cn2cccn2)o1 (configuration not stated),15.96
19,Fc1ccc(CN2CC[C@H]3O[C@@H](COCc4cccnc4)CC[C@H]32)cc1.O=C(O)C(F)(F)F.O=C(O)C(F)(F)F,0.3958
20,Cc1ncsc1C(=O)NCCNc1cnccn1,4.216
